The source of these data is the supplement of paper PMC10498489.

About 330 (14%) of roughly 2,300 compounds showed activity. Not all results are given here. A number with no mark means an inactive call.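 How the source made its calls: active = median modified Z-score above 1.96; inactive = 1.96 or below.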

For the experiment, the system named is HepG2 Srxn1-GFP reporter cells (+30 nM CDDO-Me). The experiment in a line: Srxn1-GFP intensity median modified Z-score relative to plate median; higher = stronger NRF2 / oxidative stress reporter activation, active = hit call of the paper. To be noted: 10 µM; exposure time: 24h. An outline of the steps: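 Each value is the replicate median of a per-plate modified Z-score for GFP intensity in HepG2 Srxn1-GFP BAC reporter cells. The cells (20,000 per well, 96-well plates, three replicate plates) received compound at 10 μM together with an NRF2 activator at 30 nM for 24 h, in ≤0.1% DMSO. Cytoplasmic GFP was quantified per cell from confocal images of formaldehyde-fixed, Hoechst-stained cells, leaving out images with fewer than 100 cells, and scaling used 1.4826 × median absolute deviation.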
As for `COC(=O)c1c(C)cc(O)cc1O` [euspeclibcmpd2120], the “Srxn1-GFP intensity median modified Z-score” value was -0.435.
With `N=C(N)NC(=O)c1nc(Cl)c(=N)[nH]c1N` [euspeclibcmpd18], the “Srxn1-GFP intensity median modified Z-score” value was 1.07.
For `C=C(NC(=O)C(C)=NC(=O)c1csc(C2=NC3c4csc(n4)C4NC(=O)c5csc(n5)C(C(C)(O)C(C)O)NC(=O)C5CSC(=N5)C(=CC)NC(=O)C(C(C)O)NC(=O)c5csc(n5)C3(CC2)NC(=O)C(C)NC(=O)/C(C)=N/C(=O)C(C)NC(=O)C(C(C)CC)NC2C=Cc3c(C(C)O)cc(nc3C2O)C(=O)OC4C)n1)C(N)=O` (stereo not given) [euspeclibcmpd703] the value was 19.1 (active); for `N=c1[nH]c(N2CCCCC2)cc(N)[n+]1[O-]` [euspeclibcmpd792], -0.234; for `CC1(OC(=O)C=Cc2ccccc2)CC(O)C2(O)C=COC(OC3OC(CO)C(O)C(O)C3O)C12` (stereo not given) [euspeclibcmpd1930], 0.27.
For `NC(=O)c1ccc([N+](=O)[O-])cc1Cl` [euspeclibcmpd514], the “Srxn1-GFP intensity median modified Z-score” value was -0.559.
For `CCC(C(=O)O)c1ccccc1` (stereo not given) [euspeclibcmpd2274], the “Srxn1-GFP intensity median modified Z-score” value is -0.651.
For `S=C1SCN(Cc2ccccc2)CN1Cc1ccccc1` [euspeclibcmpd1200] the value was 10 (active); for `Cc1ccc(C(=O)c2ccc(CC(=O)O)n2C)cc1` [euspeclibcmpd2405], 0.508.
For `COC=C1CS[C@@H]2C(=NC(=O)C(NOC)c3csc(=N)[nH]3)C(=O)N2C1C(=O)OC(C)OC(=O)OC(C)C` (stereo partly drawn) [euspeclibcmpd832] the value was -0.299; for `CN1CCN(C(c2ccccc2)c2ccccc2)CC1` [euspeclibcmpd77], 0.846.
For `O=c1c2ccccc2[nH]c2ccccc12` the value was 0.588.
For the molecule `COc1ccc(C(=O)NCc2ccc(OCCN(C)C)cc2)cc1OC` [euspeclibcmpd1095], the “Srxn1-GFP intensity median modified Z-score” value was 0.331.
For `Cn1c(=O)c2nc[nH]c2n(C)c1=O` [euspeclibcmpd290] the value was -0.062.
Take `COc1c(-c2coc3cc4c(cc3c2=O)CC(OC(C)=O)C(C)(C)O4)ccc2c1C=CC(C)(C)O2` (stereo not given) [euspeclibcmpd1654]: the “Srxn1-GFP intensity median modified Z-score” value is 13.6 (active).
The value for `NCCc1cc[nH]n1` [euspeclibcmpd614] was 1.24; that for `N=c1[nH]c2c(c(=O)[nH]1)N(C=O)C(CNc1ccc(C(=O)NC(CCC(=O)O)C(=O)O)cc1)CN2` (stereo not given) [euspeclibcmpd2313] was -0.0509.
For `CC(C)CCCC(C)[C@H]1CCC2C3CC=C4C[C@@H](OC(=O)c5ccccc5)CC[C@]4(C)C3CC[C@@]21C` (stereo partly drawn) [euspeclibcmpd2185] the value was -0.487; for `COc1ccc2c(c1)OC[C@@H](Cc1ccc(OC)c(OC)c1)[C@@H]2O` [euspeclibcmpd2183], 1.04; for `CCCCC(=O)Oc1ccccc1C(=O)O` [euspeclibcmpd1887], 14.5 (active).
For `Cc1c(C(=O)O)sc(S(=O)(=O)N2CCN(C(=O)CC3CCCC3)CC2)c1C(=O)O` the value was 0.344; for `O=C(OCC(=O)N1CCCC1)c1sc2cc(Cl)cc(Cl)c2c1Cl`, 0.374.
Take `OC[C@H]1O[C@@H](Oc2ccc(Cl)cc2)[C@H](O)[C@@H](O)[C@H]1O`: the “Srxn1-GFP intensity median modified Z-score” value is 1.18.
The value for `COc1cc(O)c2c(=O)c(OC)c(-c3ccc(OC)c(OC)c3)oc2c1` [euspeclibcmpd1656] was -0.275; that for `CC(C)CCCC(C)[C@H]1CCC2C3CC=C4C[C@@H](O)CC[C@]4(C)C3CC[C@@]21C` (stereo partly drawn) [euspeclibcmpd354] was 0.396; that for `NC[C@@H]1CC[C@@H](N)[C@@H](O[C@H]2[C@H](O)[C@@H](O[C@H]3O[C@H](CO)[C@@H](O)[C@H](N)[C@H]3O)[C@H](N)C[C@@H]2N)O1` [euspeclibcmpd1045] was -0.0322.
For `CCN(CC)Cc1ccc(N=c2cc[nH]c3cc(Cl)ccc23)cc1O` [euspeclibcmpd22] the value was 3.72 (active); for `O=C(OCc1ccccc1)c1ccccc1` [euspeclibcmpd510], 0.252; for `COc1cc(Cc2c[nH]c(=N)[nH]c2=N)cc(OC)c1OC` [euspeclibcmpd310], 0.316.
For `Oc1ccc2ccccc2c1` [euspeclibcmpd1176] the value was 1.48; for `CCN(CC)C(=O)C1(c2ccccc2)CC1CN` (stereo not given) [euspeclibcmpd689], -0.729.
`CCN(CC)CCOC(=O)c1ccc(N)cc1` [euspeclibcmpd248]: the “Srxn1-GFP intensity median modified Z-score” value was -0.882.
As for `Cc1ccc(-c2cc(C(F)(F)F)nn2-c2ccc(S(N)(=O)=O)cc2)cc1` [euspeclibcmpd595], the “Srxn1-GFP intensity median modified Z-score” value was 2.01 (active).
The value for `Cc1[nH]oc(=NS(=O)(=O)c2ccc(N)cc2)c1C` [euspeclibcmpd283] was -0.063; that for `COCCOC(=O)C1=C(C)N=C(C)C(C(=O)OC(C)C)C1c1cccc([N+](=O)[O-])c1` (stereo not drawn) [euspeclibcmpd585] was 0.492.
